# Assay results published in publication PMC4336329 (PLoS ONE, 2015).
# In all, about 310,000 compounds went through this assay and about 2,200 (0.71%) showed an effect of 50% or more. The effect is printed as a negative number. The entries come from a sample that favours strong results as a whole.
# Biological target: human ether-à-go-go-related gene (hERG) potassium channel (human, UniProt Q12809)
# Test: primary screen, population patch clamp on CHO cells stably expressing hERG; higher = less effect of the substance
# human ether-à-go-go-related gene (hERG) potassium channel, sequence (Q12809 whole entry, looked up): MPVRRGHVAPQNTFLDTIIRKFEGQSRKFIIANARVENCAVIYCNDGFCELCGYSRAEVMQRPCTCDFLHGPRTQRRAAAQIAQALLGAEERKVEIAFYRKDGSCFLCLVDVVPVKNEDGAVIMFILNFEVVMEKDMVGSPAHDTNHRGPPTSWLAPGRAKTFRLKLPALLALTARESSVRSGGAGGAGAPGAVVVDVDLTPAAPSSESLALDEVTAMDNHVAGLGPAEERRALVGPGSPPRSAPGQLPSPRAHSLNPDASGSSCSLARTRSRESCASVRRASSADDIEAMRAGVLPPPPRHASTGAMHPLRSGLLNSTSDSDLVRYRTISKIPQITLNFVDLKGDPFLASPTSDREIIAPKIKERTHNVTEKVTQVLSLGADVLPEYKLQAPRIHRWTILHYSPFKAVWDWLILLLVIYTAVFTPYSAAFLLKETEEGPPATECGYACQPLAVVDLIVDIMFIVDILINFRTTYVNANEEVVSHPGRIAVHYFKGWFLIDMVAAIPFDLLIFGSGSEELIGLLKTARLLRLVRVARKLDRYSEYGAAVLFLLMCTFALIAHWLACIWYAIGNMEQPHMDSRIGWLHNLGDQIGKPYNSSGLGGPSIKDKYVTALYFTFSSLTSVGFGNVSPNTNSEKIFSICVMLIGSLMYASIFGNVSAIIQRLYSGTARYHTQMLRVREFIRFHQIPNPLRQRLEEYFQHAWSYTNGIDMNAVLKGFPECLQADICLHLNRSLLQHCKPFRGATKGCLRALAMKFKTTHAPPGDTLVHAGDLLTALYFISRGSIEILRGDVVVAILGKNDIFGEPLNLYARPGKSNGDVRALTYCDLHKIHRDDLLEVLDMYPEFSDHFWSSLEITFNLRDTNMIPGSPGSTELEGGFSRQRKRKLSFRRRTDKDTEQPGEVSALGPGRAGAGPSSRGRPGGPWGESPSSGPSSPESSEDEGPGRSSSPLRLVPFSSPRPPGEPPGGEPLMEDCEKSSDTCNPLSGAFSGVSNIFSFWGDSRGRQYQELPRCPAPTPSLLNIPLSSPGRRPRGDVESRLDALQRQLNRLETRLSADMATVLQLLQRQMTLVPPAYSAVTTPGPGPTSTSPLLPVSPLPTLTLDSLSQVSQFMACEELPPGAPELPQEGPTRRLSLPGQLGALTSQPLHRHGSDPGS
row,Compound,"hERG current change (%, negative = inhibition) at 1uM [%]"
1,COc1ccc(NC(=O)CCn2ccnc2)c(OC)c1,9.53
2,COc1ccc(OC)c(CN2CCC(CNC(=O)Nc3cccc(Cl)c3)CC2)c1,-26.3
3,CCCCN(CCCC)CC(O)COc1ccccc1C(=O)Nc1ccccc1 (stereo not drawn),-55
4,NC(=S)Nc1cccc2cc3ccccc3cc12,0.594
5,CCCCc1ccc(NC(=S)N2CCCC(C)C2)cc1 (stereo not drawn),10.2
6,COc1cccc(CN2CC(C(=O)NCCCCc3ccccn3)CCC2=O)c1 (stereo not drawn),7.17
7,CCCCOP(=O)(OCCCC)C(O)c1ccc(N(C)C)cc1 (stereo not drawn),12.5
8,Cc1cc(C)nc(OC(C(=O)O)C(OCCC(C)C)(c2ccccc2)c2ccccc2)n1 (stereo not drawn),10.8
9,CC(C)(C)CN1CCC(n2nccc2NC(=O)c2ccccc2Cl)CC1,4.68
10,Cc1cc(N2CCN(c3ccc([N+](=O)[O-])c4cccnc34)CC2)c2ccccc2n1,-13.9
11,CCOC(=O)c1c(NC(=O)Cc2ccccc2)sc2c1CCN(CC)C2.Cl,-18.3
12,Oc1[nH]c2ccccc2c1N=Nc1nc2ccccc2s1,-3.26
13,O=C(c1ccc(-n2cccc2)cc1)N1CCOCC1,7.49
14,COc1ccc(C(=O)C2CCCN(Cc3cccc4c3OCO4)C2)cc1OC (stereo not drawn),-29.3
15,CC(=O)Nc1ccc(NC(=O)COc2ccc(S(=O)(=O)NC(C)c3ccccc3)cc2)cc1 (stereo not drawn),17.5
16,O=C(NC1CCCCCC1)c1cc2c(=O)n3ccccc3nc2s1,8.59
17,COc1ccccc1OCC(=O)N1CCCC(N2CCN(c3ccc(F)cc3)CC2)C1 (stereo not drawn),4.57
18,O=C(Cn1ccc([N+](=O)[O-])n1)N1CCCCCC1,13.1
19,O=C(Nc1ccccc1C(=O)N1CCCCC1)c1ccc(Cl)cc1Cl,-79.6
20,CCOC(=O)c1c(N)sc2c1CCCC2,15.1
21,COc1cccc(C(=O)NCCCNC(=O)c2cccc(OC)c2)c1,12.4

row,Compound,"hERG current change (%, negative = inhibition) at 1uM [%]"
1,Cn1c(CCN2CCN(c3ccccn3)CC2)nc2cc(NC(=O)COc3ccc(Cl)cc3)ccc21,0.879
2,CC1CC(C)CN(CCCCOc2ccc([N+](=O)[O-])cc2)C1.O=C(O)C(=O)O (stereo not drawn),-80.3
3,CCn1c(SCC(=O)Nc2ccccc2)nnc1-c1cccs1,-13.8
4,CCn1cc(CN2CCC(n3nccc3NC(=O)c3ccccc3C)CC2)cn1,-14.9
5,O=C(COC(=O)c1cccs1)Nc1ccccc1Cl,14.6
6,CCCCCCC(=O)Nc1ccc(Cl)cn1,12.1
7,Cc1ccc2oc(C(=O)NCC3CCOCC3)c(C)c2c1,10.3
8,N#Cc1nc(-c2ccc(F)cc2)oc1NCc1cccc2c1OCO2,13.6
9,Cc1cccn2c(=O)c3cc(C#N)c(=NC(=O)c4cccs4)n(CCCOC(C)C)c3nc12,-26.1
10,C=CCn1c(SCC(=O)N2CCCCC2)nc(O)cc1=O,4.63
11,OC(COc1ccccc1)Cn1c2ccccc2c2ccccc21 (stereo not drawn),8.25
12,CNC(=O)c1[nH]cnc1C(=O)N[C@@H](CCCCNC(=O)OC(C)(C)C)C(=O)OC(C)(C)C,13.6
13,COc1ccc(S(=O)(=O)N2N=C(c3ccc(NS(C)(=O)=O)cc3)CC2c2ccco2)cc1 (stereo not drawn),-69.6
14,Cc1ccc(OCc2nnc(NC(=O)c3ccco3)s2)c(C)c1,17.8
15,COc1ccc(CN2CCCC(CNC(=O)c3ccc(F)cc3)C2)c(F)c1 (stereo not drawn),-50.4
16,CN1CCCc2cc3c(C(F)(F)F)cc(=O)oc3nc21,14.3
17,OCC1(Cc2ccccc2)CCN(CCCC2CCCC2)CC1,-79
18,CC1CCCCN1CCNC(=O)CCc1nnc2n(Cc3ccccc3)c(=O)c3ccccc3n12 (stereo not drawn),-8.67
19,COc1ccccc1C(=O)Nc1ccnn1C1CCN(Cc2ccccc2OCCO)CC1,-79.5
20,O=C(NC(NC(=S)Nc1ccccc1C(=O)O)C(Cl)(Cl)Cl)c1ccco1 (stereo not drawn),5.62
21,O=C(O)C(=O)O.OCc1ccccc1OCCCN1CCC(Cc2ccccc2)CC1,-65.9
